# Screens as filed in PubChem BioAssay.
# D2 PAM-1 – positive allosteric modulators of human D2 dopamine receptor; P14416; DiscoveRx D2 beta-arrestin cells, luminescence, 90 min; 100% = 57 uM dopamine signal; potentiation, % (no concentration beside the values); 360,000 tested, 0.23% active; in the data active = potentiation above about 50%; inconclusive = mostly about 30% to 49%
# Target sequence (P14416 whole entry, looked up): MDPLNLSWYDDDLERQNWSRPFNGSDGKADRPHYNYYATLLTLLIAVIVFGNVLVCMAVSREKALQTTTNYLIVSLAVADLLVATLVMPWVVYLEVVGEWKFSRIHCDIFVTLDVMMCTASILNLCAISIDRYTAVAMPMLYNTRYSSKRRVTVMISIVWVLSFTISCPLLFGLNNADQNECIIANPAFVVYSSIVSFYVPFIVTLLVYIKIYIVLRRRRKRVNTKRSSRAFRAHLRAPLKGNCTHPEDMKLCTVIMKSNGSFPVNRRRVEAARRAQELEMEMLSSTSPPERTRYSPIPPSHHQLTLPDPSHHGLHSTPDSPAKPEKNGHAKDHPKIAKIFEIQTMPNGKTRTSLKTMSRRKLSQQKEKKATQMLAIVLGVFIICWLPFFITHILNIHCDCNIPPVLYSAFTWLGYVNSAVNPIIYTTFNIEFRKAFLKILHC
#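 PathHunter D2 cells, attached overnight at 37 deg C, received compound in DMSO plus dopamine at EC20 (50 nM final) for 90 min at 37 deg C. Beta-arrestin recruitment was read as luminescence after 1 h with detection reagent at ambient temperature.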
# D2 antagonist – antagonizes the human D2 dopamine receptor; P14416; HEK293 TREx D2 cells, calcium flux, dopamine EC80; inhibition, % at 10 µM; 340,000 tested, 2% active; in the data active = inhibition above about 30%; inactive = below that, where a call was filed
#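 Read-out: kinetic calcium fluorescence (1 cycle/s) in inducible HEK293 T-REx D2 cells after an EC80 dopamine addition that followed 180 s compound preincubation. Loss of the dopamine response indicates antagonism.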
# D2 ag-1 – activates the human D2 dopamine receptor; P14416; HEK293 T-REx D2 cells, calcium flux agonist mode; activation, % at 2 µM; 340,000 tested, 0.53% active; AID 485358;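 active = activation over 3 SD above normal in the single-dose calcium agonist read, cut at about 30% in these data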
#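 HEK293 Trex D2 cells, tetracycline-induced, o/n 30 C 5% CO2; no-wash Ca dye, RT 30–90 min; 10-cycle baseline, 23 nl cpd added, kinetic Ca read 180 s; agonist hits = positive Ca response.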
# D2 PAM-2 – positively modulates the human D2 dopamine receptor allosterically. P14416. HEK293 T-REx D2, calcium flux, EC20 dopamine potentiation. potentiation, % at 10 µM. 340,000 tested, 0.34% active;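 active = potentiation over 3 SD above the plate norm, cut at about 30% in these data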
#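 Calcium flux readout, no-wash dye, 1 read/s. Inducible HEK293 Trex D2 line, overnight 30 C. Compound alone 180 s (agonist flags), then EC20 dopamine, another 180 s to score potentiation.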
# D2 ag-2 – activates the human D2 dopamine receptor. P14416. DiscoveRx PathHunter D2 beta-arrestin, luminescence, 90 min; 100% = 57 uM dopamine signal. activation, % (test concentration not listed). 360,000 tested, 0.084% active. AID 624465; in the data active = activation above about 40%; inconclusive = between about 15% and that limit
#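 DiscoveRx PathHunter D2 beta-arrestin cells (2,100/well) attached overnight, then compound-stimulated 90 min at 37 C in HBSS/10 mM HEPES/0.1% Tween-20 buffer; beta-galactosidase complementation read by luminescence after 1 h at ambient temperature. Dopamine 57 uM final (EC100) as control.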
# A number is an active result; n = inactive; u = inconclusive; x = no result given. Hits are enriched below; roughly 2.4% of the tested compounds scored in any of these assays.
SMILES,D2 PAM-1,D2 antagonist,D2 ag-1,D2 PAM-2,D2 ag-2
COc1ccc(NC(=S)NC2CCN(Cc3ccccc3)CC2)cc1OC,n,n,n,n,n
CC(C)c1ccc(CNCCSc2nnnn2-c2ccccc2)cc1,x,x,n,n,x
OC(CNCc1ccc(Cl)cc1)COc1ccccc1 (centres undefined),n,49.0,n,n,n
COc1ccc(CN2CCN(Cc3c[nH]c4ccccc34)CC2)cc1OC,n,x,x,x,n
CCOC(=O)c1ccc2c(c1)N(CC(=O)N1CCCCC1)C(=O)C(C)(C)O2,n,n,n,n,n
CC(CN(C)C)CN1c2ccccc2Sc2ccccc21 (centres undefined),n,76,n,n,n
O=C(c1cccs1)N1CCN(c2ncccn2)CC1,n,n,n,n,n
CCN1CCCC1CNC(=O)c1cc([N+](=O)[O-])c(N(C)C)cc1OC (centres undefined),n,75,n,n,n
O=C(CN1CCN(c2ccccc2F)CC1)c1c[nH]c2ccc(F)cc12,n,35,n,n,n
CCN(CC)CCCOC(=O)C(c1ccccc1)c1ccccc1,n,49.7,n,n,n
CCOc1ccc(NC(=O)NCCN2CCN(c3cccc(C)c3C)CC2)cc1,n,n,n,n,n
COc1ccc(C(C)=O)cc1CC(=O)Nc1cccc(S(=O)(=O)N2CCOCC2)c1,n,33,n,n,n
CC1CC(C)(C)N(C(=O)CN2CCN(C)CC2)c2ccccc21 (centres undefined),n,n,n,n,n
CCN(C(=O)CSc1nc(-c2ccccc2)no1)c1cccc(C)c1,x,x,n,n,x
COc1ccc(C(C)=O)cc1CC(=O)Nc1ccccc1-c1ccccc1,n,n,n,31,n
Cc1ccc(C(=O)N/N=C\C=C\c2ccccc2[N+](=O)[O-])cn1,n,47,n,n,n
COc1ccccc1C1CCN(Cc2cccc([N+](=O)[O-])c2)CC1,n,110,n,n,n
Brc1cccc(OCCCNC2CCCC2)c1,n,57.6,n,n,n
Cc1ccc(CNC(=O)c2sc3nc(C)cc(C)c3c2-n2cccc2)cc1,x,x,n,n,x
COc1ccccc1C(=O)COC(=O)Cc1n[nH]c(=O)c2ccccc12,n,x,x,n,n
O=C1c2oc3ccccc3c(=O)c2C(c2cccnc2)N1CCCN1CCOCC1 (centres undefined),n,34.6,n,n,n
OC1(c2ccc(Cl)cc2)CCN(Cc2cn[nH]c2-c2ccccc2)CC1,n,84,n,n,n
Cc1ccc(S(=O)(=O)Nc2cc(C)c(O)c(S(=O)(=O)c3ccc(C)cc3)c2)cc1,87.6,n,n,n,n
Cc1cc2ccccc2n2c(SCC(=O)Nc3cccc(C(F)(F)F)c3)nnc12,x,x,n,n,x
CN(Cc1ccccc1)C(=C(Cl)Cl)/C(=C1/NCCN1C)[N+](=O)[O-],n,n,n,n,n
SMILES,D2 PAM-1,D2 antagonist,D2 ag-1,D2 PAM-2,D2 ag-2
Cc1cc(C)cc(OCC(O)CN2CCN(Cc3ccc4c(c3)OCO4)CC2)c1 (centres undefined),n,n,n,n,n
COc1ccc(N2CCN(c3nc(Nc4ccc(F)cc4)nc(OC)n3)CC2)cc1,x,n,n,33,x
O=C(Cn1c(=O)n(Cc2ccc(C(=O)NCc3ccccc3Cl)cc2)c(=O)c2ccccc21)Nc1ccc(F)c(Cl)c1,x,x,n,x,x
COc1ccc(NC(=O)CSc2ccccn2)c([N+](=O)[O-])c1,n,31.3,n,n,n
COc1cccc(/C=N/NC(=O)c2ccoc2C)c1O,n,n,n,n,n
CC1CCCC(C)N1C(=S)NCc1ccco1 (centres undefined),n,30.5,n,n,n
COc1cc(OC)c(NS(=O)(=O)c2c(C)nc3sc(C)cn3c2=O)cc1Cl,x,x,n,n,x
COc1ccc(OC)c(NC(=O)CSC2=Nc3ccccc3C3=NC(CCC(=O)NCc4ccco4)C(=O)N23)c1 (centres undefined),x,x,n,n,x
COc1ccc(CN2CCC(CO)(Cc3ccccc3C(F)(F)F)CC2)c(F)c1,n,43,n,n,n
COc1ccc(C2c3cccn3CCN2S(=O)(=O)c2ccc([N+](=O)[O-])cc2)cc1 (centres undefined),x,x,n,n,x
CCCOc1ccc(CSc2nnc(CCC)n2N)cc1,n,n,n,n,n
CCOC(=O)N1CCN(C(=O)C(=O)Nc2sc3c(c2C(N)=O)CC(C)(C)OC3)CC1,n,33.0,n,n,n
Cc1cccn2c(=O)cc(CSc3nnc(NC(=O)c4ccc(F)cc4)s3)nc12,x,x,n,n,x
O=C(NCc1ccc2c(c1)CCN2C(=O)c1ccc(F)cc1)c1ccc(Br)o1,x,x,n,n,x
Cc1ccc(C)c(CN2C(=O)c3ccccc3S(=O)c3ccc(C(=O)NCc4ccccc4)cc32)c1 (centres undefined),x,x,n,n,x
CN(C)c1cccc2c(S(=O)(=O)Nc3ccccn3)cccc12,54,n,n,x,n
C=CCc1ccc(OCC(O)CN2CCC(Cc3ccccc3)CC2)c(OC)c1 (centres undefined),n,41,n,n,n
Cc1nn(Cc2ccc(Cl)cc2)c(C)c1NC(=O)c1cc(-c2ccco2)on1,n,n,n,n,n
CCC(=O)Nc1cccc(NC(=O)c2ccc(C)cc2Cl)c1,n,35,n,n,n
CCOc1ccc(Oc2ccccc2NC(=O)C2=COCCO2)cc1,n,37.2,n,n,n
OCC1(CCc2ccccc2)CCCN(C/C=C/c2ccccc2)C1 (centres undefined),n,44.8,n,n,n
Cc1c(Cl)cccc1NC(=O)c1cnc2sc(N3CCOCC3)nn2c1=O,x,x,n,n,x
Cc1ccc(NC(=O)CN(C)C(=O)CSc2ncc(C(F)(F)F)cc2Cl)cc1,n,93,n,n,n
CC(=O)c1cccc(NC(=O)C2=CC(c3ccc4c(c3)OCO4)=NS(=O)(=O)N2C)c1,n,48,n,n,n
O=C(Nc1cccc(C(F)(F)F)c1)C1CCCN(S(=O)(=O)c2cccc3nonc23)C1 (centres undefined),x,x,n,n,x
SMILES,D2 PAM-1,D2 antagonist,D2 ag-1,D2 PAM-2,D2 ag-2
COc1ccc(NC(=O)CS(=O)(=O)c2cn(CC(=O)N(C(C)C)C(C)C)c3ccccc23)c(OC)c1,n,n,n,n,n
COc1ccc(CNc2nc(NCc3ccc(OC)cc3)n(C(=O)c3ccccc3[N+](=O)[O-])n2)cc1,n,31,n,n,n
Clc1ncccc1-c1nc2ccccc2s1,n,n,n,66,n
COC(=O)c1c(NC(=O)CN2CCN(c3ccccc3OC)CC2)c2c(C)cccc2n1C,x,n,52,n,x
CC(C)N(Cc1ccccc1)C(=O)Cn1ncc2c([nH]c3ccccc32)c1=O,x,x,n,n,x
NC(=O)c1nn(CC(=O)Nc2cccc(S(=O)(=O)N3CCCC3)c2)c(=O)c2ccccc12,n,44,n,n,n
